A selection: hits, their analogues and other compounds. The true share with any hit is near 21%.
DT40 TDP1 CPT: growth inhibition of DT40 Tdp1-/-;hTDP1 cells with camptothecin (screen for TDP1 inhibitors). chicken DT40 Tdp1-/-;hTDP1 cells + 20 nM CPT, ATP luminescence, 48 h. actives 12% (n = 420,000). Potency, µM (series often up to 46.2 µM), without a hit: at the top dose activity change, negative = growth inhibition, usual class: inhibitors; further: potency means the concentration at half of the fitted maximal effect; on the % scale 0 is the no-effect control and ±100 the full control effect; nearly all actives have a fitted effect of over 55% in size
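Chicken DT40 Tdp1-/- cells complemented with human TDP1, 400 cells/well, exposed to compounds plus 20 nM camptothecin for at least 48 h at 37 C; viability read as ATP content by CellTiter-Glo luminescence.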
DRD3 antagonist: antagonists of human D3 dopamine receptor; P35462; D3R cells, DiscoveRx beta-arrestin luminescence, antagonist mode; hits give low values; max response, negative = inhibition, %; actives 2.5% (n = 360,000); in the data active means max response below about -50%; inconclusive means no clear call, values can overlap the other calls; further: on the % scale 0 is the no-effect control and ±100 the full control effect
Target sequence (P35462 whole entry, looked up): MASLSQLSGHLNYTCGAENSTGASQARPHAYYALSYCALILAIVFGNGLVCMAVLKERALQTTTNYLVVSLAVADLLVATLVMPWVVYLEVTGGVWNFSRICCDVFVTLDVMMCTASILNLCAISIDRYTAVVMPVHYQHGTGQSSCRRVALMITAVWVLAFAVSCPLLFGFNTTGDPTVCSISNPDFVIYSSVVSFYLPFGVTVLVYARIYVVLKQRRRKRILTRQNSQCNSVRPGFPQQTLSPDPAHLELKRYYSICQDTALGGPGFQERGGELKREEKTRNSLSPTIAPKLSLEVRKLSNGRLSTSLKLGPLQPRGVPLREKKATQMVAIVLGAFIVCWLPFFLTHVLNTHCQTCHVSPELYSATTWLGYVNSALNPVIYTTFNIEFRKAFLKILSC
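Cells expressing the human receptor were seeded at 1500 cells/well, incubated overnight at 37 degrees C in 5% CO2, then exposed to library compounds with dopamine controls for 90 minutes at 37 degrees C before luminescent detection.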
ClpP mod: qHTS Assay for Activators of ClpP; purified B. subtilis ClpP, FRET peptide cleavage, 20 min; ATP-dependent Clp protease proteolytic subunit (Bacillus subtilis (strain 168)), P80244; Potency, µM (top dose mostly 57.5 µM), without a hit: at the highest dose activity change, negative = active; actives 1.9% (n = 340,000); active means well fitted falling curve with a large enough effect; inconclusive means small, poorly fitted or top-dose-only effect; inactive means no such curve, though single readings can be large or run the other way; further: potency means the concentration at half of the fitted maximal effect; the source files actives as falling curves though it sought activators and does not explain the sign; nearly all actives have a fitted effect of over 65% in size
Target sequence (P80244 whole entry, looked up): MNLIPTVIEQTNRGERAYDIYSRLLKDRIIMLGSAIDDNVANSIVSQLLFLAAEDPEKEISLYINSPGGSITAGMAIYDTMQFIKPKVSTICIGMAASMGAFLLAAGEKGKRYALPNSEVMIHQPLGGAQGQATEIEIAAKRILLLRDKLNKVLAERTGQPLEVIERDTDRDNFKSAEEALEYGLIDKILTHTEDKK
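Buffer: 100 mM Tris/HCl pH8, 100 mM KCl, 0.05% low protease BSA, 2.5% glycerol, 0.01% Tween-20. ClpP 10 microg/mL final; 20 min RT; delta FRET normalized to ADEP and DMSO controls.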
DT40 TDP1 no CPT: qHTS for Inhibitors of human tyrosyl-DNA phosphodiesterase 1 (TDP1): qHTS in cells in absence of CPT; DT40 Tdp1-/- hTDP1 cells, no CPT, ATP luminescence, 48 h; Potency, µM (doses to about 46.2 µM), inactives show at the highest dose activity change, negative = growth inhibition, hits mostly inhibitors; actives 15% (n = 420,000); AID 686978, 2013; further: potency means the concentration at half of the fitted maximal effect; on the % scale 0 is the no-effect control and ±100 the full control effect; nearly all actives have a fitted effect of over 55% in size
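Cells were dispensed at 400 per well, compounds added by pin tool, plates incubated ≥48 hr at 37 °C, then CellTiter-Glo added for 30 min at room temperature before luminescence reading. Line: DT40 Tdp1-/- complemented with hTDP1; camptothecin omitted.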
IL-1B inflam inh: inhibitors of inflammasome signaling (IL-1 beta secretion); THP-1 LPS/ATP IL-1B secretion, AlphaLISA, 16 h; hits give low values; activity change, % at 57.5 µM; actives 4.7% (n = 360,000); in the data active means activity change below about -50%; inconclusive means mostly about -30% to -49%; further: on the % scale 0 is the no-effect control and ±100 the full control effect
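Secreted IL-1B measured by AlphaLISA bead assay after 16 h compound exposure of THP-1 cells; compounds (final up to 57.5 uM) added 1 h before LPS (250 ng/mL) and ATP (1.25 mM) stimulation; lower signal means less secretion.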
D3 ag: agonists of human D3 dopamine receptor | actives 0.58% (n = 410,000) | AID 652048 | D3R DiscoveRx beta-arrestin cells, luminescence, 90 min | P35462 | max activation, %; in the data active means max activation above about 30%; further: 0% is about no effect
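Agonist-mode cell screen: cells plated at 1500/well and incubated overnight at 37 °C, then exposed to library compounds for 90 min at 37 °C. Detection reagent was added for 30–60 min at room temperature, and luminescence was read.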
Numbers without * were called inactive; ? = inconclusive; · = not tested or not shown; ! = not confirmed by another sample. Unless noted, the call rests on the fitted dose curve; in most records, active means well fitted inhibition curve with a large enough effect; inconclusive means small, poorly fitted or top-dose-only effect; inactive means flat fitted curve, though single readings scatter.

SMILES | DT40 TDP1 CPT | DRD3 antagonist | ClpP mod | DT40 TDP1 no CPT | IL-1B inflam inh | D3 ag
COC(=O)c1ccc(CNC(=O)c2nc(Cn3nc(C)c(Br)c3C)no2)cc1 | · | · | 2% | · | · | -14
C(=N\N(c1ccccc1)c1ccccc1)/c1ccccn1 | -13% | 4 | · | 29µM* | -5 | -6
CC(C)N(c1ccccc1)c1ccc(NC(=O)CCl)cc1 | 16µM* | -19 | -2% | 2.6µM* | -100* | -9
CCCCNC(=O)C1(C)CCCCN1C(=O)c1ccno1 (stereo not drawn) | -5% | 20 | 1% | -1% | 8 | 4
Cc1cccc(NC(=O)c2onc3c2CCCC3)n1 | 9.2µM* | -1 | -1% | ? | -3 | -3
CCCCCC(=O)N1C[C@H](O)[C@@H](n2cc(COC(=O)c3ccccc3)nn2)C[C@@H]1c1ccc(OC)cc1 | -16% | 5 | 1% | -12% | -1 | -2
Cc1c(C(=O)Nc2cccc(C#N)c2)sc2nc3n(c(=O)c12)CCCCC3 | 16µM* | · | 0% | 13µM* | · | 2
O=C(Nc1cccc(-c2cccc(F)c2)c1)C1CCN(C2CCC2)CC1 | ? | ? | 0% | 5.2µM* | -14 | -1
CS(=O)(=O)N1CCCCC1c1cc(C(=O)Nc2cccc3c2CCCC3)no1 (stereo not drawn) | 15µM* | 0 | -1% | 9.2µM* | -6 | -8
O=c1[nH]c(=S)[nH]c2nc[nH]c12 | 8% | · | -4% | -6% | · | ·
CCCNC(=O)c1cc(SC)ccc1Cl | -29% | -6 | -3% | 0% | -21 | 0
COc1cc(NC(=O)c2ccc(OCc3c(C)noc3C)c(OC)c2)cc(OC)c1 | ? | 1 | -1% | 13µM* | -23 | -17
COc1ccccc1N1CC(C(=O)Nc2ccccc2N2CCCC2)CC1=O (stereo not drawn) | -28% | 1 | · | -4% | -3 | -8
CCOC(=O)N1CCN(CC(O)COc2ccc(C)cc2C(C)(C)C)CC1 (stereo not drawn) | ? | 15 | 4% | ? | 0 | -7
CN(CCc1ccccc1)c1cc2c(c3c1ccn3C)C1CCC2C1 (stereo not drawn) | 16µM* | -23 | ? | ? | 5 | -8
CCCn1c(=S)[nH]c2ccccc2c1=O | -20% | -14 | · | ? | -17 | -8
Cc1csc2nc(COc3ccccc3NC(=O)c3ccccc3Cl)cc(=O)n12 | 4.6µM* | · | 1% | 3.7µM* | · | 1
COC(=O)CCC(=O)N1CCCC(N2CCN(c3ccc(OC)cc3)CC2)C1 (stereo not drawn) | 4% | 23 | · | 16% | 22 | -6
Brc1ccccc1OCCCN1CCCC1 | -18% | ? | -1% | ? | 0 | -19
Cc1cccc(C(=O)OCC(=O)NC(=O)c2ccccc2)c1O | 12% | 10 | 13µM* | 4% | 2 | 0
CC(C)OCCCNC(=O)CSc1c2c(nc3ccc(Cl)cc13)CCCC2 | ? | · | -2% | 23µM* | · | -11
Cc1ccc(Cn2cc(/C=N/NC(=O)Cc3nnc(NC(=O)c4ccc(C)cc4)s3)c3ccccc32)cc1 | 12µM* | -8 | -5% | 6.5µM* | -17 | 1
COc1ccccc1-n1c(SCC(=O)Nc2ccc(Br)cc2)nc(O)cc1=O | 17% | -25 | 0% | -1% | 21 | -4
C=CCC[C@H](Cc1ccc(F)cc1)C(=O)OC[C@@H](NC(=O)[C@@H](CC=C)CC(=O)N[C@@H](CO)Cc1ccccc1)C(C)(C)C | 21µM* | 37 | 2% | 21µM* | -60* | 23
N#Cc1c(NC(=S)NC(=O)c2ccccc2)sc2c1CCC2 | 18µM* | 22 | -26% | ? | 0 | 2
SMILES | DT40 TDP1 CPT | DRD3 antagonist | ClpP mod | DT40 TDP1 no CPT | IL-1B inflam inh | D3 ag
CCCCn1c(N)c(N(CCC(C)C)C(=O)C2CCN(C(=O)c3ccccc3C)CC2)c(=O)[nH]c1=O | -3% | -18 | 2% | -3% | -4 | -3
FC(F)(F)c1cc(-c2ccccc2)nc(-n2cc(Cl)cn2)n1 | ? | 8 | -1% | ? | ? | 0
COc1ccc(/C=N/NC(=O)c2c(-c3ccccc3)noc2C)cc1 | 1% | 8 | -3% | -1% | 0 | 5
CC(C)C(=O)Nc1ccc(-c2nc3ncccc3o2)cc1 | 0% | -11 | 5% | ? | ? | -3
O=C1COc2cc(S(=O)(=O)CCC(=O)N3CCCCC3)c(Cl)cc2N1 | -14% | 6 | 3% | -16% | -6 | 0
CN(CC(=O)Nc1ccc(Cl)c(C(F)(F)F)c1)C(=O)c1cc(-c2ccncc2)nc2ccccc12 | ? | 20 | -16% | 18µM* | -96* | 6
CCc1ccc(CNC(=O)c2ccc3c(Cl)c4c(nc3c2)CCCC4)cc1 | ? | · | 0% | 23µM* | · | 5
COc1cc(CN2CCCC(C(=O)c3ccccc3SC)C2)cc(OC)c1 (stereo not drawn) | 15µM* | -14 | 1% | ? | 39 | -9
COc1cccc(NC(=O)C2CC(=O)n3cnnc3S2)c1 (stereo not drawn) | 2.9µM* | ? | 1% | 5.2µM* | 4 | -10
Cc1cc(/C=C(\C#N)C(=O)O)c(C)n1CC1CCCO1 (stereo not drawn) | ? | 13 | 0% | 21µM* | -14 | 1
CCOC(=O)C1=C(C)NC(=O)NC1c1cccs1 (stereo not drawn) | 2% | 20 | · | -16% | -6 | 7
Cc1cc(C)nc(N2CCCC(C(=O)NCCc3ccc(F)cc3)C2)n1 (stereo not drawn) | -7% | 6 | 11µM* | -3% | -7 | -1
O=C1CCN(S(=O)(=O)c2ccccc2)CCN1CCOCc1ccc(C(F)(F)F)cc1 | ? | -19 | -4% | 13µM* | 35 | 5
CCCOc1ccc(C2C(=O)N(C3CCCCCC3)CC(=O)N2CCC2=CCCCC2)cc1OC (stereo not drawn) | -12% | · | 0% | -20% | · | -7

From PubChem
